Where “and” joins values, the source holds several entries; their conditions need not be identical. Equal entries are not always repeated. Structures can show the parent of a compound that is named as a salt. About 620 (11%) of roughly 5,800 compounds showed activity. The sample as a whole holds a higher share of actives than the screen did. Unmarked numbers belong to inactive results.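 How the source made its calls: active = score above a cut-off or among the top three wells of a plate; in these data no inactive exceeds 0.85.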
System: primary human hepatic stellate cells (donor 1)
Experiment: scaled lipid accumulation score (0 = DMSO-like, 1 = nortriptyline-like); higher = stronger HSC inactivation (lipid re-accumulation), active = hit call of the paper
Conditions: 48 h
Method: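 Primary lipid accumulation screen in primary human hepatic stellate cell myofibroblasts (donor 1, passage 8) in 384-well plates. 100 nL of library compound was pin-transferred into 30 µL medium in duplicate, and cells were treated for 48 h. The 'Scaled' score combines distance from plate baseline, toxicity and reproducibility penalties, and is normalised to nortriptyline (positive) and DMSO (negative) controls on each plate. A hit is defined as scaled >0.85 or among the top 3 wells per plate.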

[1] = library stock concentration: 10 mM
[2] = library stock concentration: 1 mM
[3] = library stock concentration: 3.33 mM
[4] = library stock concentration: 6.4 mM
[5] = library stock concentration: 80 uM
[6] = library stock concentration: 400 uM
[7] = library stock concentration: 2 mM

Cc1cc2c(cc1Cl)N(C(=O)Nc1ccnc3ccccc13)CC2
scaled lipid accumulation score [1]: 1.08 (active)

Cc1cc2c(cc1Cl)N(C(=O)Nc1ccc(Oc3cccnc3C)nc1)CC2
scaled lipid accumulation score [1]: 0.832

Cn1ccc2cc3c(cc21)CCN3C(=O)Nc1cccnc1
scaled lipid accumulation score [1]: ≤ 0 and ≤ -0.006

CC(=Nc1ccccc1N)c1c(C)cc(=O)n(O)c1O
scaled lipid accumulation score [1]: ≤ 0

CCCCCCCCCCCCCCCCOC[C@H](COP(=O)([O-])OCC[N+](C)(C)C)OC(=O)CCC [Butanoyl PAF]
scaled lipid accumulation score [2]: ≤ 0

CO[C@H]1C[C@@H]2CC[C@@H](C)[C@@](O)(O2)C(=O)C(=O)N2CCCC[C@H]2C(=O)O[C@H]([C@H](C)C[C@@H]2CC[C@H](n3cnnn3)[C@H](OC)C2)CC(=O)[C@H](C)/C=C(\C)[C@@H](O)[C@@H](OC)C(=O)[C@H](C)C[C@H](C)/C=C/C=C/C=C/1C [Zotarolimus(ABT-578)]
scaled lipid accumulation score [3]: 0.109
scaled lipid accumulation score [1]: ≤ 0

OC[C@H]1NC[C@@H](O)[C@@H](O)[C@@H]1O [1-Deoxymannojirimycin hydrochloride]
scaled lipid accumulation score [1]: ≤ -0.006
scaled lipid accumulation score (library stock concentration: 25.1 mM): ≤ -0.012

CCCCC(C)(C)[C@H](O)/C=C/[C@H]1C=CC(=O)[C@@H]1C/C=C\CCCC(=O)O [16,16-dimethyl Prostaglandin A2]
scaled lipid accumulation score [2]: ≤ 0

C#C[C@]1(O)CCC2C3CCC4=CC(=O)CC[C@@H]4C3CC[C@@]21CC (stereo partly drawn) [Norgestrel]
scaled lipid accumulation score [4]: 1.05 (active)

C#C[C@]1(O)CC[C@H]2[C@@H]3CCC4=CC(=O)CC[C@@H]4[C@H]3CC[C@@]21CC [Levonorgestrel]
scaled lipid accumulation score [2]: ≤ 0
scaled lipid accumulation score [3]: ≤ 0
scaled lipid accumulation score [4]: 0.107
scaled lipid accumulation score [1]: 0.727

C#C[C@]1(O)CC[C@H]2[C@@H]3CCC4=CC(=O)CC[C@@H]4[C@H]3CC[C@@]21CC
scaled lipid accumulation score [1]: 0.195

C#CC1(O)CC[C@H]2[C@@H]3CCC4=CC(=O)CC[C@@H]4[C@H]3CC[C@@]21CC (stereo partly drawn) [Norgestrel]
scaled lipid accumulation score [2]: 0.037
scaled lipid accumulation score [1]: 0.03

C#C[C@]1(O)CC[C@H]2[C@@H]3CCC4=CC(=O)CC[C@@H]4[C@H]3CC[C@@]21CC [Norgestrel-(-)-D]
scaled lipid accumulation score: ≤ 0

Nc1nc2c(nc(O)n2[C@@H]2O[C@H](CO)[C@@H](O)[C@H]2O)c(=O)[nH]1 [8-hydroxy Guanosine]
scaled lipid accumulation score [2]: ≤ 0

CCCCC[C@H](O)/C=C/[C@@H]1[C@H]2C/C(=C\CCCC(=O)O)C[C@H]2C[C@H]1O [5-cis Carbaprostacyclin]
scaled lipid accumulation score [2]: ≤ 0

O=C1OC[C@H](Cc2cccc(O)c2)[C@H]1Cc1cccc(O)c1
scaled lipid accumulation score [2]: ≤ 0

O=C(Nc1cccc(Nc2nccc(Nc3cccc(C(F)(F)F)c3)n2)c1)C1CC1 [Aurora Kinase Inhibitor III]
scaled lipid accumulation score [3]: 0.0325

CCN(CC)CCNC(=O)COc1ccc(OC)cc1 [Mefexamide]
scaled lipid accumulation score (library stock concentration: 6.3 mM): 0.018
scaled lipid accumulation score [1]: ≤ 0

CCN(CC)CCCCNc1ncc2c(n1)N(C)C(=O)N(c1c(Cl)c(OC)cc(OC)c1Cl)C2
scaled lipid accumulation score [5]: ≤ -0.008
scaled lipid accumulation score [6]: ≤ -0.008
scaled lipid accumulation score [7]: ≤ -0.001
scaled lipid accumulation score [1]: 0.416

CCN(CC)CCCCNc1ncc2cc(-c3cc(OC)cc(OC)c3)c(NC(=O)NC(C)(C)C)nc2n1 [listing 1 of 3 here]
scaled lipid accumulation score [7]: 1.12 (active)
scaled lipid accumulation score [1]: 1.22 (active)

CCN(CC)CCNC(=O)COc1ccc(OC)cc1 [Mefexamide hydrochloride]
scaled lipid accumulation score: ≤ 0

COc1cc(OC)cc(-c2cc3cnc(N)nc3nc2NC(=O)NC(C)(C)C)c1
scaled lipid accumulation score [1]: ≤ 0

CCN(CC)CCCCNc1ncc2cc(-c3cc(OC)cc(OC)c3)c(NC(=O)NC(C)(C)C)nc2n1 [listing 2 of 3 here]
scaled lipid accumulation score [5]: ≤ 0
scaled lipid accumulation score [6]: ≤ 0

CCN(CC)CCCCNc1ncc2cc(-c3cc(OC)cc(OC)c3)c(NC(=O)NC(C)(C)C)nc2n1 [listing 3 of 3 here]
scaled lipid accumulation score [3]: 1.34 (active)
scaled lipid accumulation score [1]: 1.01 (active)

CCCCCCCCCCCCCC=CC(O)C(CO)NC(=O)CCCCCCCCCCCCCCCCCCCCCCC (stereo not drawn) [Lignoceric Ceramide]
scaled lipid accumulation score [2]: ≤ 0

Nc1nc2ccc(Cl)cc2n2c(-c3ccccc3)nnc12
scaled lipid accumulation score [1]: 0.049

CCCCC#Cc1nc(NC)c2ncn([C@@H]3O[C@H](CO)[C@@H](O)[C@H]3O)c2n1
scaled lipid accumulation score [1]: ≤ 0 and ≤ -0.006

CC(C(C)N1CC(=O)NC(=O)C1)N1CC(=O)NC(=O)C1 (stereo not drawn)
scaled lipid accumulation score (library stock concentration: 17.7 mM): ≤ -0.012

C=N[C@@H](C(=O)N[C@@H]1C(=O)N2[C@@H]1SC(C)(C)[C@@H]2C(=O)O)c1ccccc1 [Metampicillin sodium salt]
scaled lipid accumulation score: ≤ 0

CC(=O)Oc1c(C)cccc1C(=O)O
scaled lipid accumulation score [1]: ≤ 0

CCCCC[C@@](C)(O)/C=C/[C@@H]1[C@@H](C/C=C\CCCC(=O)OC)[C@@H](O)C[C@H]1O [15(R)-15-methyl Prostaglandin F2.alpha. methyl ester]
scaled lipid accumulation score [2]: ≤ 0

CN1CCc2c(c3ccccc3n2Cc2ccc(C(=O)NO)cc2)C1 [Tubastatin A]
scaled lipid accumulation score [3]: ≤ 0
scaled lipid accumulation score [1]: ≤ 0

Cn1cc(CNCC2CCN(c3ncc(C(=O)NO)cn3)CC2)c2ccccc21 [listing 1 of 2 here]
scaled lipid accumulation score [3]: 0.478

Cn1cc(CNCC2CCN(c3ncc(C(=O)NO)cn3)CC2)c2ccccc21 [listing 2 of 2 here]
scaled lipid accumulation score [1]: 0.985 (active)

CN1CCc2c(c3ccccc3n2Cc2ccc(C(=O)NO)cc2)C1 [Tubastatin A HCl]
scaled lipid accumulation score [3]: ≤ 0
scaled lipid accumulation score [1]: 0.218

O=C(C[S+]([O-])Cc1ccco1)NC/C=C\COc1cc(CN2CCCCC2)ccn1 (stereo not drawn) [Lafutidine]
scaled lipid accumulation score [3]: ≤ 0
scaled lipid accumulation score [1]: ≤ 0

N=C(CC(O)COc1ccccc1-c1ccccc1)N1CCCCC1 (stereo not drawn)
scaled lipid accumulation score [1]: 0.781

C=CCc1ccccc1OCC(O)CNC(C)C (stereo not drawn) [Alprenolol HCl]
scaled lipid accumulation score (library stock concentration: 8 mM): 0.203

C=CCc1ccccc1OCC(O)CNC(C)C (stereo not drawn) [Alprenolol hydrochloride]
scaled lipid accumulation score: 0.634
scaled lipid accumulation score [1]: 0.5

CC(COc1ccccc1Cc1ccccc1)N1CCCCC1.O=P(O)(O)O (stereo not drawn)
scaled lipid accumulation score [1]: 1.02 (active)

O=c1ncc(F)c[nH]1 [5-fluoro-2-pyrimidone]
scaled lipid accumulation score [1]: ≤ 0
